Among the data in PubChem BioAssay AID504652 (National Center for Advancing Translational Sciences (NCATS), 2011) are activity change, negative = inhibition values, retold here.

In all, about 360,000 compounds went through this assay and about 11,000 (3.1%) were called active. Shown is part of a subset that was picked to be rich in actives. Unmarked numbers belong to inactive results. No stated cut-off is given here; in the data, active means activity change below about -30%; inactive means the rest. Square brackets hold non-standard residues; d marks the D form. Peptide text beside a SMILES is read from it. * marks the point of attachment. PhAc = O=C(Cc1ccccc1)*
On the % scale 0 is the no-effect control and ±100 the full control effect.

The target of the test is D(1A) dopamine receptor (Homo sapiens) (UniProt P21728). Nature of the test: Antagonist of Human D 1 Dopamine Receptor: qHTS. As to conditions: HEK293 TREx D1 cells, calcium flux, dopamine EC80; at 10 µM; stronger effect = lower value. Put shortly: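 After overnight tetracycline induction at 30 C, force-coupled D1 HEK293 cells took up a no-wash calcium dye at room temperature. Compounds were added and monitored 180 s, and the response to EC80 dopamine was then recorded.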
D(1A) dopamine receptor (Homo sapiens), sequence (P21728 whole entry, looked up): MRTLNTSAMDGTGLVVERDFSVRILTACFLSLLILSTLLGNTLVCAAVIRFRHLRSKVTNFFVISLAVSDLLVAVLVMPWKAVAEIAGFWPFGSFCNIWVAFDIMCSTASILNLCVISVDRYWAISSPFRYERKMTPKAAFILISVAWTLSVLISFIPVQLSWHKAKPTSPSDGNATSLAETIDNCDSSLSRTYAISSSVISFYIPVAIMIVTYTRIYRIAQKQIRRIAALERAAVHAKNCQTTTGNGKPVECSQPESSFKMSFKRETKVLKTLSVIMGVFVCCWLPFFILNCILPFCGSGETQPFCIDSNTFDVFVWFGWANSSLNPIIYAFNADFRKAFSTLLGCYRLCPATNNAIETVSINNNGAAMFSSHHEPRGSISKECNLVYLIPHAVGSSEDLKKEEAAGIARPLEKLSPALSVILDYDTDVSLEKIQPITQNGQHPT
(In qHTS, concentration-response curves come from the screen itself.)
`O=C(Nc1cc(C(F)(F)F)ccc1Cl)c1cc2nc(-c3ccc4c(c3)OCO4)cc(C(F)(F)F)n2n1`: the activity change, negative = inhibition is 12.4%. As for `CC(=O)c1cccc(Nc2ccc3cc(S(=O)(=O)N4CCC(C)CC4)ccc3n2)c1`, the figure is 13.5%; as for `CCOc1ccccc1N(CC)C(=O)c1cc2ccc3cccnc3c2[nH]1`, 15.7%; as for `O=C(NCc1ccco1)c1nc2ncccn2n1`, 8.67%.

Take `CC1CCCN(c2nc3c(S(=O)(=O)c4ccc(C(C)C)cc4)nnn3c3ccsc23)C1` (configuration not stated): the activity change, negative = inhibition is -10.6%. As for `O=C(COC(=O)c1ccco1)NCc1ccc(Cl)cc1`, the figure is -43.8% (active); as for `CCOC(=O)c1ccc(NC(=O)CCn2cnnn2)cc1`, 14.2%. As for `CC(C)(C)C(=O)NCCCNc1ccc([N+](=O)[O-])cc1`, the figure is -35.6% (active); as for `CCc1ccc(CN(Cc2ccco2)C(=O)c2ccccc2Cl)cc1`, -13.4%; as for `Cc1cccc(CC(=O)Nc2c3c(nn2-c2cccc(Cl)c2)CS(=O)C3)c1` (configuration not stated), -0.884%. As for `O=C(CCl)Nc1cccc(CP(=O)(c2ccccc2)c2ccccc2)c1`, the figure is 11.8%. In the case of `Oc1ccc(-n2nnnc2SCc2c(F)cccc2Cl)cc1`, the activity change, negative = inhibition is -17.7%. As for `COc1cccc(C(O)Cc2nc3ccccc3n2C)c1OC` (configuration not stated), the figure is 5.85%. As for `CCC(C(=O)Nc1cc(OC)ccc1OC)n1c(=O)c(C(F)(F)F)nc2ccccc21` (configuration not stated), the figure is -23.6%; as for `O=C(Cn1c(=O)nc(-c2ccccc2)c2cc(Cl)ccc21)NCc1ccc(Cl)cc1`, 7.3%.

Turning to `COc1ccccc1N1CCN(S(=O)(=O)CCNC(=O)COc2ccc(F)cc2)CC1`, the activity change, negative = inhibition was -4.69%. As for `Cc1ccc(S(=O)(=O)N2CC(=O)Nc3ccccc32)cc1C`, the figure is 7.51%; as for `CCC(=O)N1CCN=C1SCc1ccc(F)cc1`, -8.09%. As for `CCOC(=O)[C@H]1[C@H]2COc3cc(OC)ccc3[C@@H]2N2C(=O)N(c3ccc(Br)cc3)C(=O)[C@@]12C`, the figure is -55.7% (active); as for `O=C(/C=C/c1cccc([N+](=O)[O-])c1)NCCSCc1ccco1`, -26.7%; as for `Cc1cc(C)cc(OC(C)C(=O)Nc2nc3c(s2)CCCC3)c1` (configuration not stated), 3%. Consider `C#CCCCc1nc2ccccc2c(=O)n1N`, for which the activity change, negative = inhibition was 3.38%. Turning to `O=C(NCC(c1ccco1)S(=O)(=O)c1cccs1)c1ccc(F)cc1` (configuration not stated), the activity change, negative = inhibition is -7.39%.

Consider `C=C1c2c(Cl)ccc(O)c2C(O)=C2C(=O)[C@]3(O)C(O)=C(C(N)=O)C(=O)[C@@H](N(C)C)[C@@H]3[C@@H](O)C12` (some centres not stated), for which the activity change, negative = inhibition was -4.29%. As to `COc1cc(OC)c(-n2cc(-c3ccc(Cl)cc3)[nH]c2=O)cc1Cl`, the activity change, negative = inhibition was -36.2% (active).

Take `Cc1ccc(C(=O)NC2CCN(C#N)CC2)cc1`: the activity change, negative = inhibition was -16%. As for `CC(=O)NC1=NN(C(C)=O)C(C)(CCS(=O)(=O)c2ccc(Cl)c(Cl)c2)S1` (configuration not stated), the figure is -39.7% (active); as for `CC(C)C[C@@H](NC(=O)[C@H]1CCCN1C(=O)Cc1ccccc1)C(N)=O` (PhAc-[dP]-[dL]-NH2), 30%; as for `CCOC(=O)N1CCN(S(=O)(=O)N2CCCC(C(=O)NCCCN3CCC(C)CC3)C2)CC1` (configuration not stated), 2.88%. As for `CC(=O)c1ccc(NC(=O)CCc2nc(-c3ccc(C)cc3)no2)cc1`, the figure is 6.08%; as for `COc1ccc2c(C)cc(SCC(=O)NCC3CCCO3)nc2c1` (configuration not stated), -21.4%.

With `CCCCC(CC)CNC(=O)C1CCN(S(=O)(=O)c2cccc3nsnc23)CC1` (configuration not stated), the activity change, negative = inhibition is 5.74%.

As to `CCn1c(=O)c(=O)n(CC)c2cc(N3CCCCC3)c(NC(=O)c3cccc(F)c3)cc21`, the activity change, negative = inhibition is 4.44%. `CC(C)(C)N(Cc1ccccc1)C(=O)c1ccncc1`: the activity change, negative = inhibition was 1.43%.

For `CCc1cccc(NC(=O)c2cc(-c3ccccc3)n[nH]2)c1`, the activity change, negative = inhibition is -7.87%. In the case of `CCc1ccccc1N(C)C(=O)C1CCCN(c2ncnc3onc(-c4ccc(F)cc4)c23)C1` (configuration not stated), the activity change, negative = inhibition was -2.86%. As for `COc1ccc(C2=NOC(Cn3nc(C(=O)NCc4ccc5c(c4)OCO5)cc3-c3ccccc3)C2)cc1` (configuration not stated), the figure is -33.6% (active); as for `CSc1nc(=O)c2c(n1C)NC(=O)CC2c1ccccc1OC(C)C` (configuration not stated), 2.77%.

For `CCc1ccc(CNCc2c(C(=O)O)n(Cc3ccc(F)cc3Cl)c3cc(OC)ccc23)cc1`, the activity change, negative = inhibition is 6.05%. As for `COc1ccc(S(=O)(=O)c2c(Nc3ccc(C)cc3)sc(C(=O)c3ccc(C)cc3)c2N)cc1`, the figure is -13.4%; as for `O=C1Nc2cc(Cl)c(Cl)cc2N(O)N1c1ccccc1Cl`, -7.41%. As for `C/C(=N\NC(=O)C1(C)CC1(Br)Br)c1ccc(C)cc1C` (configuration not stated), the figure is -58.1% (active).
